Screening data as filed in PubChem BioAssay.
KCNQ2 inh – inhibitors of rat KCNQ2 potassium channel; 310,000 tested, 1.1% active; CHO-K1 KCNQ2, FluxOR thallium flux, 20 min; active compounds read low; AID 2156; O88943; B-score at 10 µM;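 active means fluorescence ratio B-score at most minus 3 library SDs, with starting brightness B-score within 2 library SDs, cut at about -5.5 in these data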
Target sequence (O88943 whole entry, looked up): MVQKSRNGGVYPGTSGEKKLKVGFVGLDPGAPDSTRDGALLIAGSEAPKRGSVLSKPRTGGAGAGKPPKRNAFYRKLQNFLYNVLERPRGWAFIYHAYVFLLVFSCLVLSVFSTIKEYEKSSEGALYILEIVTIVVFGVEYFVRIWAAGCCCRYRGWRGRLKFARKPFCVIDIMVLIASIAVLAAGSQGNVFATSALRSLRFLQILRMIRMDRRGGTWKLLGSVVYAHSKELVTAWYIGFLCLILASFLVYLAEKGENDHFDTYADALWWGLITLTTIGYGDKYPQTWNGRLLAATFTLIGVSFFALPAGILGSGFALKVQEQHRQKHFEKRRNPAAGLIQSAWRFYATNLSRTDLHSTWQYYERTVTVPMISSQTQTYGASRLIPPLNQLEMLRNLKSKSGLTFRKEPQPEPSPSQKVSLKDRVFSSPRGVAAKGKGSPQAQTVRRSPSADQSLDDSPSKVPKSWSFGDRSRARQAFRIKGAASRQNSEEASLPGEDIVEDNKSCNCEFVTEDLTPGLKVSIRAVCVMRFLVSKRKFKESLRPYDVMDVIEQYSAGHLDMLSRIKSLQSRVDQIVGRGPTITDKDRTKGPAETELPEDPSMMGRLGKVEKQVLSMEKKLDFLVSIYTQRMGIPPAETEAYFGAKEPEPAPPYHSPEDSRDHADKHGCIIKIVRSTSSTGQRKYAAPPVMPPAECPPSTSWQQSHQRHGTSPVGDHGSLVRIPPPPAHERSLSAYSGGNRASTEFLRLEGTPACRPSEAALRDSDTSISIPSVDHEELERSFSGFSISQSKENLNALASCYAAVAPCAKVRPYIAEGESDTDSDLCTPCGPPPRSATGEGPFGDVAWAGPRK
KCNQ2 enhance – KCNQ2 (rat) channel potentiation. O88943. B-score at 10 µM. CHO-K1 KCNQ2, FluxOR thallium flux fluorescence; active compounds read high. 310,000 tested, 0.54% active. AID 2239;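 active means fluorescence ratio B-score at least 3 SD of library B-scores, with initial fluorescence B-score within 3 of them, cut at about 5.3 in these data; same plate scores as AID 2156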;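 further: B-score of peak minus minimum over baseline fluorescence ratio after K+ and Tl+ stimulus; positive B-score means potentiation of KCNQ2 with more thallium influx and brighter signal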
KCNQ2 block conf – rat KCNQ2 channel inhibition, confirmatory screen. shares compounds with KCNQ2 inh. KCNQ2-expressing cells, thallium flux; active compounds read low. activity change, negative = inhibition, % at 10 µM. 1,000 tested, 57% active. AID 493025;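 further: 0% = vehicle wells and values are ratio percent relative to vehicle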
KCNQ1 spec – selectivity of KCNQ2 inhibitors against human KCNQ1; 1,000 tested, 15% active; activity change, negative = inhibition, % at 10 µM; shares compounds with KCNQ2 inh; KCNQ1-expressing cells, FluxOR thallium flux fluorescence; active compounds read low;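 active means activity change at least 3 SD of negative controls below their mean in both duplicate wells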;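 further: CHO cells stably transfected with KCNQ1 and depolarized by potassium stimulus; peak minus minimum fluorescence over baseline after thallium addition; 0% = vehicle negative control and -100% = blank without thallium stimulus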
CHO parental ctr – counter-screen for KCNQ2 inhibitors: effect in parental CHO cells | shares compounds with KCNQ2 inh | thallium flux counter-screen; active compounds read low | activity change, % at 10 µM | 1,000 tested, 14% active | AID 493029;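 further: 0% = vehicle negative controls with stimulus buffer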
KCNQ2 inh confirm – confirmation of rat KCNQ2 potassium channel inhibitors; calls only at 10 µM; AID 588531; KCNQ2-expressing cells, automated patch clamp current; 550 tested, 49% active; shares compounds with KCNQ2 inh
Kir21 confirm – confirmation of mouse Kir2.1 potassium channel inhibitors; shares compounds with KCNQ2 enhance; Kir2.1-expressing cells, FluxOR thallium flux fluorescence; active compounds read low; Tl flux remaining, % of negative control (active compounds read low), % at 10 µM; 2,300 tested, 41% active; AID 2032;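 active means Primary-screen hit whose thallium flux fell at least 3 control SD below untreated wells in both duplicates, with normal baseline fluorescence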;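 further: 0% = blank wells without stimulus and 100% = stimulated no-compound controls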
HEK293 ctr – alters thallium flux in parental HEK293 cells, Kir2.1 counter-screen; shares compounds with KCNQ2 enhance; FluxOR thallium flux fluorescence; 0% = unstimulated blank wells; FluxOR signal as % of negative control (100 = no effect), % at 10 µM; 2,300 tested, 19% active; AID 2105;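 active means dye signal at least 3 control SD above or below untreated wells in both duplicates, raw fluorescence within 3, either direction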;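 further: percent is based on the flux ratio of peak minus minimum fluorescence over baseline F0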
Kir21 spec – tests whether KCNQ2 potentiators also affect mouse Kir2.1 | shares compounds with KCNQ2 enhance | HEK293 Kir2.1, FluxOR thallium flux fluorescence | activity over 3SD threshold, % at 10 µM | 1,200 tested, 2% active;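 active means fluorescence ratio rise of at least 3 SD above the vehicle-control mean, seen in both replicates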;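 further: 0% = vehicle mean plus 3 SD and 100% = vehicle minus no-stimulus blank window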
The depositor's hits bear a star; i = inactive; x = not tested or not shown; + = active, no number; ! = not confirmed by another sample. Compounds with a hit are over-represented: about 1.6% of the library has one in this group of screens. Unless noted, how the calls were made is not given here.

SMILES	KCNQ2 inh	KCNQ2 enhance	KCNQ2 block conf	KCNQ1 spec	CHO parental ctr	Kir21 confirm	HEK293 ctr	others
COc1ccc(OCc2n(CC(=O)OC3CC(C)CCC3C(C)C)c3ccccc3[n+]2C)cc1 (stereo unspecified)	-7.4*	-7.4	-21%*	i	i	16%*	i	KCNQ2 inh confirm=+
c1ccc(-c2nc(NCCCN3CCOCC3)c3ccccc3n2)cc1	i	0.42	x	x	x	x	x
Cc1nn(-c2ccc(Cl)cc2)c2sc(C(=O)c3c(N)n(C)c(=O)n(C)c3=O)cc12	i	0.12	x	x	x	i	i
Cc1ccc(N2C(=O)CC(N3CCN(c4ccccn4)CC3)C2=O)cc1 (stereo unspecified)	i	x	x	x	x	x	x
COc1cccc(C(=O)N/N=c2\sc3ccccc3n2C)c1	i	2.1	x	x	x	x	x
CCOC(=O)c1c(CSc2ccccc2)oc2cc(Br)c(O)c(CN(C)C)c12	i	0.71	x	x	x	x	x
CCCCSc1nnc(-c2ccccc2NC(C)=O)c(=O)[nH]1	i	0.74	x	x	x	x	x
CCOC(=O)c1c(NC(C)=O)sc2c(OCC(O)CNC(C)(C)C)c(Br)ccc12 (stereo unspecified)	i	x	x	x	x	i	i
COc1ccc(-c2n(CC(=O)OC3CC(C)CCC3C(C)C)c3ccccc3[n+]2C)cc1 (stereo unspecified)	-11*	-11	-34%*	i	i	i	i	KCNQ2 inh confirm=+
N=c1c2c(-c3ccccc3)c(-c3ccccc3)n(Cc3ccccc3)c2ncn1CCO	-7.5*	-7.5	i	i	i	38%*	63%*
COc1ccc(NC(=S)N2CCC(c3ccccc3)C2)cc1 (stereo unspecified)	i	0.91	x	x	x	x	x
COc1ccc(N(CC(=O)NC2CCCCCC2)S(=O)(=O)c2ccccc2)cc1Cl	i	x	x	x	x	x	x
CCOc1ccc(/C=C/[N+](=O)[O-])c2ccccc12	i	x	x	x	x	i	i
O=C(Nc1ccc(O)c2c(=O)cc(-c3ccccc3Cl)oc12)c1ccc(F)cc1	i	1.5	x	x	x	x	x
CCC(C)Sc1ccc(-c2nc3ccc(C)cn3c2NCc2ccccc2)cc1OC (stereo unspecified)	i	x	x	x	x	x	x
C=C[C@@]1(C)CC(=O)[C@]2(O)[C@@]3(C)[C@@H](O)CCC(C)(C)[C@@H]3[C@H](OC(C)=O)[C@H](O)[C@@]2(C)O1	i	5.1	x	x	x	x	x
COc1ccc(CNCCc2ccc(Cl)cc2)cc1OCc1ccccc1	-13*	-13	i	i	i	14%*	i
COc1ccc(-c2nc3ccccc3[nH]2)cc1	i	x	x	x	x	x	x
Cc1ccc2cc(/C=C(\C#N)C(N)=O)c(N3CCCCC3)nc2c1	i	x	x	x	x	x	x
Cc1ccc(C)c(N2CCN(C(=O)COc3cc(=O)n(C)c4ccccc34)CC2)c1	i	x	x	x	x	x	x
CCCCCCCNC(=O)C1(CC2CC(c3cccc(Br)c3)=NO2)CCNCC1 (stereo unspecified)	-8.6*	-8.6	-42%*	-43%*	-45%*	37%*	i	KCNQ2 inh confirm=+
CC(=O)n1cc(Nc2ccc([N+](=O)[O-])cc2)c2ccccc21	i	0.03	x	x	x	x	x
CCOc1ccc(CSC(=N)N)cc1	i	1.5	x	x	x	x	x
COc1cc(/C=C/C(=O)Nc2cc(S(=O)(=O)N3CCOCC3)ccc2N2CCCC2)cc(OC)c1OC	i	x	x	x	x	x	x
NCCc1c(-c2ccccc2)n(-c2ccccc2)c2ccccc12	-7*	-7	i	i	i	15%*	i
SMILES	KCNQ2 inh	KCNQ2 enhance	KCNQ2 block conf	KCNQ1 spec	CHO parental ctr	Kir21 confirm	HEK293 ctr	others
COC(=O)c1ccc2c(c1)C(C)(C)C(/C=C/c1ccc(OC)c(OC)c1OC)=[N+]2C	-16*	-16	-70%*	-66%*	-60%*	31%*	i	KCNQ2 inh confirm=i
CC(NC(=O)CC12CC3CC(CC(C3)C1)C2)C(=O)O (stereo unspecified)	i	1.2	x	x	x	x	x
CN1C2=C(C(=O)CC(C)(C)C2)C(c2cccs2)C2=C1CC(C)(C)CC2=O	i	x	x	x	x	x	x
COc1ccccc1C(=O)CN1C(=O)NC2(CCc3ccccc32)C1=O (stereo unspecified)	i	x	x	x	x	x	x
CSc1ccccc1C(=O)N(C)Cc1ccccc1	i	x	x	x	x	x	x
CCc1ccc(C(O)(CNCc2ccccc2)c2ccccc2)cc1 (stereo unspecified)	-6.9*	-6.9	-32%*	-36%*	-28%*	69%*	i	KCNQ2 inh confirm=i
COc1cc(C(=O)Nc2nc(OC)c(-c3ccccc3)c(OC)n2)cc(OC)c1OC	i	0.82	x	x	x	x	x
CCn1c(=O)c(C(=O)NCc2ccccc2)c(O)c2ccccc21	i	x	x	x	x	x	x
COc1ccc(SC[C@H](CC(C)C)N2CCN(CCc3ccccc3)CCC2=O)cc1	i	x	x	x	x	x	x
Cc1ccc(C(C)C)cc1OCC(=O)Nc1ccc(N2CCCCC2)cc1	i	x	x	x	x	x	x
CN1c2ccccc2C(C)(C)[C@]12C=Cc1cc(O)ccc1O2	-9.5*	-9.5	-34%*	i	i	i	i	KCNQ2 inh confirm=i
Cc1ccccc1OCc1n(CC(=O)OC2CC(C)CCC2C(C)C)c2ccccc2[n+]1C (stereo unspecified)	-11*	-11	-40%*!	i	i	14%*	i	KCNQ2 inh confirm=+
CN(Cc1ccccc1O)CC1CCCN(CCc2ccc(Cl)cc2)C1 (stereo unspecified)	-9*	-9	i	i	i	23%*	i
CN(CCOc1ccccc1)C(=O)C1CCC(=O)N(CCc2ccc(Cl)cc2)C1 (stereo unspecified)	-7.8*	-7.8	i	i	i	x	x
NC(N)=N/N=C/c1ccc(OCc2ccc(Cl)cc2)cc1	-9.6*	-9.6	-37%*	i	i	i	76%*	KCNQ2 inh confirm=+
Cc1ccc(NC(=O)N2N=C(c3ccc(F)cc3)CC2c2ccc(F)cc2)cc1 (stereo unspecified)	-7.9*	-7.9	i	i	i	x	x
NC(=O)C1CCN(C(=O)C2CCC(=O)N(CC3CCCCC3)C2)CC1 (stereo unspecified)	i	0.83	x	x	x	x	x
CC(C)Cn1cnc2c(c(-c3ccccc3)c(-c3ccccc3)n2Cc2ccco2)c1=N	-10*	-10	i	i	i	i	134%*
COC(=O)C1=C(C)N(Cc2ccccc2)C(=NCCCCO)N[C@H]1c1ccccc1	i	x	x	x	x	x	x
COc1ccc(Cn2c(-c3ccc(Br)cc3)c[n+]3ccccc23)cc1	i	x	x	x	x	x	x
